Bioassay records (PubChem)
An excerpt weighted towards active compounds, which were near 1.6% of everything screened.
PrPC surface inh: reduces human prion protein on the cell surface; 0.43% of 370,000 active; inhibition, % at 13.8 µM; AID 720596; cell surface PrPC, TR-FRET read-out; in the data active means inhibition above about 24%; further: 0% = median of the test wells and 100% = reference compound wells
PrP UTR inh: suppresses PrP 5' UTR mRNA reporter expression | inhibition, % (test concentration not listed) | AID 488862 | 0.35% of 340,000 active | cell-based PrP 5' UTR mRNA reporter, plate reader; in the data active means inhibition above about 52%; further: 0 = median of the neutral control wells
BH1578 lux ind: quorum light induction in luxS cqsA deficient V. cholerae; V. cholerae BH1578 lux reporter, luminescence, 6 h; activation, % at 18.7 µM; 0.16% of 350,000 active; AID 588436; in the data active means activation mostly above about 9.7%, no sharp cut-off
PfHsp40 rescue: compounds rescuing yeast from Plasmodium falciparum HSP40 toxicity. growth rescue, % at 12.5 µM. 0.68% of 340,000 active. AID 504582. S. cerevisiae expressing PfHsp40, growth rescue, ATP luminescence; in the data active means growth rescue above about 28%, passing the limit was not always enough;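 further: yeast W303a lacking pdr1 and pdr3 grown in galactose medium; growth measured after three days at 30 °C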
SARS 3CLpro inh: SARS-CoV 3CLpro protease inhibition; P0C6X7; recombinant SARS-CoV 3CLpro, quenched FRET peptide cleavage; inhibition, % at 6 µM; 0.14% of 290,000 active; AID 1706; in the data active means inhibition above about 12%
SSB-PriA inh: K. pneumoniae PriA-SSBct interaction inhibition; AID 1272365; AlphaScreen SSBct-PriA binding, biotinylated peptide; 0.6% of 430,000 active; inhibition, % at 33 µM; in the data active means inhibition mostly above about 37%, no sharp cut-off; inactive means mostly below about 20%;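 further: plate controls were negative control peptide for no effect and reference peptide for full effect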
PrPC TRFRET cf: confirmation of inhibitors of cell surface human prion protein; 65% of 1,500 active; shares compounds with PrPC surface inh; cell surface PrPC level, TR-FRET; inhibition, % at 13.8 µM; in the data active means inhibition above about 25%
LD9 cytotox: LD9 cell cytotoxicity, PrPc inhibitor counter-screen | shares compounds with PrPC surface inh | LD9 cells cytotoxicity, luminescence viability | inhibition, % at 13.8 µM | 29% of 1,500 active | AID 743201; in the data active means inhibition above about 9.5%
The depositor's hits bear a star; ! = not confirmed by another sample.

What do the screens show for `O=C(Nc1ccccc1)c1cc(C2CCCCN2S(=O)(=O)c2ccccc2)on1` (stereo unspecified)?
PrPC surface inh: 29*; BH1578 lux ind: 0; PrPC TRFRET cf: 15; LD9 cytotox: 1

Results for O=C(NC1CCCCN(Cc2ccc(Cl)cc2)C1=O)c1ccc(COc2ccccc2)cc1 (stereo unspecified) ?
PrPC surface inh: 16

What do the screens show for `Cc1cc2ccccc2n1CCNC(=O)Cc1cccc2ccccc12`?
PrPC surface inh: 41*; PrP UTR inh: -29; BH1578 lux ind: 0; PfHsp40 rescue: 1; SARS 3CLpro inh: 1; SSB-PriA inh: 34; PrPC TRFRET cf: 20; LD9 cytotox: -1

What do the screens show for `CCN(C(=O)COC(=O)c1cc(-c2ccccc2)nc2ccc(Br)cc12)C1CCS(=O)(=O)C1` (stereo unspecified)?
PrPC surface inh: 15; PrP UTR inh: -3; BH1578 lux ind: inactive; PfHsp40 rescue: 2; SARS 3CLpro inh: -3; SSB-PriA inh: 0

How did CC1CCCCC1NC(=S)Nc1ccc(OC(F)F)cc1 (stereo unspecified) do in these assays?
SSB-PriA inh: -6

How did CCCCOc1ccc(C(O)=C2C(=O)C(=O)N(Cc3cccnc3)C2c2ccncc2)c(C)c1 (stereo unspecified) do in these assays?
SSB-PriA inh: 11

Results for CCOc1ccccc1NC(=O)COc1ccc2c(c1)OCO2 ?
PrPC surface inh: 3; PrP UTR inh: -18; BH1578 lux ind: 0; PfHsp40 rescue: -1; SARS 3CLpro inh: -4; SSB-PriA inh: -9

How did Cc1ccc(S(=O)(=O)Nc2ccccc2N(C)S(=O)(=O)c2ccc(C)cc2)cc1 do in these assays?
PrPC surface inh: 26*; PrP UTR inh: -5; BH1578 lux ind: 1; PfHsp40 rescue: 6; SSB-PriA inh: -3; PrPC TRFRET cf: 18; LD9 cytotox: 9.7*

What do the screens show for `CCSc1ccccc1C(=O)Nc1nc2c(s1)COCC2`?
SSB-PriA inh: -19

Results for CCCn1c(N)c(C(=O)CSc2nnc(N)s2)c(=O)[nH]c1=O ?
PrPC surface inh: 42*; PrP UTR inh: -14; BH1578 lux ind: inactive; PfHsp40 rescue: 0; SSB-PriA inh: -3; PrPC TRFRET cf: 43*; LD9 cytotox: 4

How did CCN(CC)S(=O)(=O)c1cc(C(=O)Nc2ccncc2)ccc1Cl do in these assays?
PrPC surface inh: 26*; PrP UTR inh: -1; BH1578 lux ind: inactive; PfHsp40 rescue: -1; SARS 3CLpro inh: 1; SSB-PriA inh: -17; PrPC TRFRET cf: 20; LD9 cytotox: 17*

What do the screens show for `Cc1cc(OCC(C)C)ccc1/C(O)=C1/C(=O)C(=O)N(Cc2cccnc2)C1c1ccncc1` (stereo unspecified)?
PrPC surface inh: 35*; PrP UTR inh: -9; PfHsp40 rescue: 2; SARS 3CLpro inh: 1; PrPC TRFRET cf: 54*; LD9 cytotox: 0

How did O=C1OCCC1Sc1ncnc2sc3c(c12)CCC3 (stereo unspecified) do in these assays?
PrPC surface inh: 56*; PrP UTR inh: -5; BH1578 lux ind: inactive; PfHsp40 rescue: 3; SARS 3CLpro inh: 2; SSB-PriA inh: -21; PrPC TRFRET cf: 64*; LD9 cytotox: -6

What do the screens show for `O=C(c1ccc2ncsc2c1)N1CCCCC1`?
PrPC surface inh: 1; PrP UTR inh: -46; BH1578 lux ind: inactive; PfHsp40 rescue: -1; SARS 3CLpro inh: -5; SSB-PriA inh: -9

What do the screens show for `O=C1C[C@H](c2nc3ccccc3n2CCN2CCOCC2)CN1c1ccc(F)cc1`?
SSB-PriA inh: -13

Results for COc1ccc(C(=O)N2CCc3cc(OC)c(OC)cc3C2)cc1OC ?
PrPC surface inh: 6; PrP UTR inh: -23; BH1578 lux ind: 3; PfHsp40 rescue: 1; SARS 3CLpro inh: 0; SSB-PriA inh: -8

How did Cc1cc2nc(N)sc2cc1C do in these assays?
PrPC surface inh: 36*; PrP UTR inh: -79; BH1578 lux ind: 0; PfHsp40 rescue: -2; SARS 3CLpro inh: 1; SSB-PriA inh: 0; PrPC TRFRET cf: 8; LD9 cytotox: -3
